Sampled rows, rich in hits. Any-hit rate of the full collection: about 2.4%.
D2 PAM-1 = D2 dopamine receptor (human) potentiation; HEK293 T-REx D2, calcium flux, EC20 dopamine potentiation; potentiation, % at 10 µM; hit rate 0.34% among 340,000; AID 485347;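 active = potentiation over 3 SD above the plate norm, cut at about 30% in these data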; also: 0% is about no effect
Target sequence (P14416 whole entry, looked up): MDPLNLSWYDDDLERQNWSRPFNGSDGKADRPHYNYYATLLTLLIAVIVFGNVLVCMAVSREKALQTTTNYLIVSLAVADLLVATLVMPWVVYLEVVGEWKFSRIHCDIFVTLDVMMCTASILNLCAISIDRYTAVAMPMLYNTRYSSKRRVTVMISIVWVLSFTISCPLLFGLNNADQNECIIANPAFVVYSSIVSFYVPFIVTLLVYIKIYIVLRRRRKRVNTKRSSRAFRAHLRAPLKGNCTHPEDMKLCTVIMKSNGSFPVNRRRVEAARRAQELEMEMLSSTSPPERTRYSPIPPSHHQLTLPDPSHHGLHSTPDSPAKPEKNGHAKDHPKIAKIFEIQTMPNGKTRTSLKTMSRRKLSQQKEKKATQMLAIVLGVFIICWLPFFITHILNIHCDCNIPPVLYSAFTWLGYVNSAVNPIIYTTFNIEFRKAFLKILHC
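Primary screen. Calcium kinetics in induced HEK293 T-REx D2 cells: compound pre-addition 180 s, EC20 dopamine, 180 s more.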
D2 ag-1 = human D2 receptor agonism in beta-arrestin assay | activation, % (test concentration not listed) | DiscoveRx PathHunter D2 beta-arrestin, luminescence, 90 min; 100% = 57 uM dopamine signal | hit rate 0.084% among 360,000; in the data active = activation above about 40%; inconclusive = between about 15% and that limit
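Agonist mode: compounds alone added to overnight-plated D2 PathHunter cells for 90 min at 37 C, with 57 uM final dopamine (EC100) defining full response. Beta-arrestin recruitment detected by chemiluminescent reagent, read after 1 h at ambient temperature.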
D2 antag = antagonizes the human D2 dopamine receptor; P14416; HEK293 TREx D2 cells, calcium flux, dopamine EC80; inhibition, % at 10 µM; hit rate 2% among 340,000; in the data active = inhibition above about 30%; inactive = below that, where a call was filed; also: 0% is about no effect
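Calcium flux kinetic readout in an inducible HEK293 TREx D2 line plated overnight at 30 C. After 180 s compound exposure, an EC80 dopamine challenge follows with another 180 s kinetic read to detect antagonism.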
D2 ag-2 = D2 dopamine receptor (human) agonism. hit rate 0.53% among 340,000. HEK293 T-REx D2 cells, calcium flux agonist mode. P14416. activation, % at 2 µM;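 active = activation over 3 SD above normal in the single-dose calcium agonist read, cut at about 30% in these data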; also: 0% is about no effect
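Agonism is scored from calcium flux in a force-coupled, inducible HEK293 cell line expressing D2, read kinetically for 180 s after compound addition against dopamine controls.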
D2 PAM-2 = human D2 receptor positive allosteric modulation; P14416; DiscoveRx D2 beta-arrestin cells, luminescence, 90 min; 100% = 57 uM dopamine signal; potentiation, % (concentration not given with the values); hit rate 0.23% among 360,000; AID 624464; in the data active = potentiation above about 50%; inconclusive = mostly about 30% to 49%
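PathHunter beta-arrestin assay in DiscoveRx D2 cells. Compounds were added with an EC20 of dopamine (50 nM final) for 90 min at 37 deg C. Luminescence was read 1 h after detection reagent, with 57 uM dopamine as the EC100 control.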
* marks the source's active call; other numbers are inactive results; ? = inconclusive; . = no result given.

SMILES	D2 PAM-1	D2 ag-1	D2 antag	D2 ag-2	D2 PAM-2
COc1ccc2cc(C#N)c(SCC(=O)N3CC(=O)Nc4ccccc43)nc2c1	-7	-4	.	.	-8
CCOC(=O)C(NC(=O)c1ccccc1)(Nc1cc(C)on1)C(F)(F)F (stereo unspecified)	7	-4	31*	0	-4
CCOC(=O)/C(=C/C=C1\Sc2ccccc2N1CC)C(C)=O	1	-4	1	35*	-2
COc1ccc(/C=N/NC(=O)c2ccc(CN3c4cccc5cccc(c45)S3(=O)=O)cc2)cc1	38*	0	3	1	5
COc1ccccc1CNC(=O)CCNS(=O)(=O)c1ccc2c(c1)oc(=O)n2C	-19	0	67*	-3	-6
O=C(C[n+]1ccc(-c2ccccc2)cc1)Nc1ccc([N+](=O)[O-])cc1	-19	-5	37*	1	-9
CSCCC(NC(=O)c1ccccc1)C(=O)NCCCn1nc(C)cc1C (stereo unspecified)	-7	-5	12	0	-4
O=C(CN1CCOCC1)N1CCOCC1	.	0	.	.	-4
Nc1ccc2ncccc2c1N	.	2	.	.	20
Cc1ccc(S(=O)(=O)N2CCN(C(=O)COC(=O)c3cc([N+](=O)[O-])ccc3NCCO)CC2)c(C)c1	.	-1	.	.	-9
CCOC(=O)c1c(NC(=O)COc2ccc(Cl)cc2C)sc(C(C)=O)c1C	-3	.	.	0	.
Cc1ccc(CCN=c2c([N+](=O)[O-])nn(-c3ccccc3)n2O)cc1	-4	?	6	1	67*
Cc1cc(C)c(S(=O)(=O)Nn2cnnc2)c(C)c1	9	-1	32*	1	-4
COc1ccc(-c2cnc(C)o2)cc1S(=O)(=O)Nc1ccc(C)c(F)c1	7	.	.	1	.
CCCCNc1c(-c2ccc(OC)c(SC3CCCCC3)c2)nc2ccc(C)cn12	.	48*	.	.	-9
CCC(C(=O)Nc1ccc(C(C)=O)cc1)n1c(C)c2cnn(-c3ccccc3)c(=O)c2c1C (stereo unspecified)	-4	.	.	2	.
O=C(COC(=O)C1CCN(c2ccc(C(F)(F)F)cn2)CC1)Nc1ncc(Cl)cc1Cl	1	-1	35*	0	-1
Cn1c2ccccc2c(=O)c2c(=O)n(Cc3ccco3)c(-c3ccc(F)cc3)nc21	9	-4	-7	-1	-7
O=C(CCN=C1NS(=O)(=O)c2ccccc21)Nc1ccc(Cl)cc1F	-14	4	40*	-1	-3
COc1ccc(CNC(=O)C2CCN(S(=O)(=O)c3cccc(C(F)(F)F)c3)CC2)cc1	-6	4	6	0	11
O=C(CSc1nnc2ccc(-c3ccccn3)nn12)Nc1ccccc1F	2	-1	9	1	-10
CC(C)Nc1nc(Cl)nc(NC2CCCCC2)n1	-4	-1	-6	-1	-1
CCS(=O)(=O)c1ccccc1C(=O)NC1CCCc2ccccc21 (stereo unspecified)	7	3	12	-2	-5
CC(=O)Nc1ccc(N(C(=O)c2ccco2)C(C(=O)NC2CCCCC2)c2ccccc2)cc1 (stereo unspecified)	2	0	37*	-1	-12
OCCN1CCN(CC/C=C2/c3ccccc3Sc3ccc(C(F)(F)F)cc32)CC1	-22	2	83*	2	-29
SMILES	D2 PAM-1	D2 ag-1	D2 antag	D2 ag-2	D2 PAM-2
N#Cc1ccc(C(=O)N2CCCCC2c2cc(C(=O)Nc3ccccc3Cl)no2)cc1 (stereo unspecified)	.	-6	.	.	-3
CC(C)N(Cc1nc(-c2ccccc2)no1)C(=O)CN1C(=O)c2ccccc2C1=O	36*	5	-6	0	5
COc1ccc(C(=O)C2CCCN(C/C=C/c3ccccc3OC)C2)c(OC)c1 (stereo unspecified)	-22	-2	86*	-1	-8
OC1(c2ccccc2)CCN(Cc2ccccc2)C2CCCCC21 (stereo unspecified)	-27	-6	38*	2	-37
COc1cc(OC)cc(N2CCN(S(=O)(=O)c3ccc(-n4cnnn4)cc3)CC2)c1	19	-5	46*	0	-1
O=C(NNC1CC(=O)N(c2ccc(Br)cc2)C1=O)c1ccco1 (stereo unspecified)	-21	2	-2	38*	-18
O=C(Nc1ccccn1)NC1CCCCC1	9	-2	-11	1	-20
Cc1cc(C)c(Cn2c(C)c(CNCc3ccccc3C)c(C(=O)O)c2C)c(C)c1	6	.	.	-1	.
CCOc1ccc(C2C(C#N)=C(N)SC(N)=C2C#N)c(OCC)c1	0	2	31*	1	9
CC(N=C1NS(=O)(=O)c2ccccc21)C(=O)NCCCc1ccccc1 (stereo unspecified)	.	3	.	.	-37
CCN(CCCNC(=O)c1ccc(Sc2ccc(Cl)cc2)c(NC(C)=O)c1)c1cccc(C)c1	-1	.	.	0	.
Cc1nc(=O)c(-c2ccccc2)c(C)n1-c1cccc(C(=O)O)c1	-8	-2	31*	0	6
CC(=O)Nc1ccccc1/C=C/c1ccc2c(C)ccc(O)c2n1	9	3	33*	2	-9
NC(=O)c1c(NC(=O)c2ccccc2)sc2c1CCN(Cc1ccccc1)C2	-7	-1	6	44*	-7
COc1ccc(-n2ncc3c2CC(C)(C)CC3NC(=O)c2ocnc2C)cc1 (stereo unspecified)	3	0	-6	0	-14
O=C1C=C(Nc2ccc(Cl)cc2)CC(c2ccc(Cl)cc2)C1 (stereo unspecified)	28	-1	48*	-2	-28
Cc1cc(OC(C)C(=O)Nc2c(C(=O)c3ccc(F)cc3)oc3ccccc23)ccc1Cl (stereo unspecified)	10	.	.	0	.
Cc1ccc(NC(=O)C(C)OC(=O)/C=C/c2ccccc2)cc1S(=O)(=O)N1CCOCC1 (stereo unspecified)	41*	-3	1	0	-4
CCCn1nnnc1NCc1ccc(SC)cc1	6	-1	37*	-1	-1
O=C(NCCN1C(=O)S/C(=C\c2cccnc2)C1=O)c1ccc([N+](=O)[O-])s1	-1	2	33*	-1	19
N/C(Cc1ccc(Cl)cc1Cl)=N\OC(=O)c1ccccc1F	-2	15	-4	-1	61*
Brc1ccccc1OCCCN1CCOCC1	-20	0	2	1	-21
Cc1ccc(C(=O)NCCc2nnc3ccc(SCC(=O)Nc4c(C)cc(C)cc4C)nn23)cc1	-1	-8	-6	0	-16
CC1CC(C)CN(C(=O)CCC(=O)Nc2nnc(C3CCCCC3)s2)C1 (stereo unspecified)	1	-1	-5	0	-7
Cc1ccc(NC(=O)C(C)[n+]2ccccc2)cc1[N+](=O)[O-] (stereo unspecified)	-18	-3	60*	0	-19
CC1=CCC(C(=O)O)C(C(=O)NC2CCCCC2)C1 (stereo unspecified)	20	1	45*	2	-4
